Values joined by “and” are separate entries in the source; they are usually repeats but may differ in a detail not shown here. Identical values can stand only once. In all, about 5,500 compounds went through this assay and about 2,000 (36%) were called active. Inconclusive results (about 18%) are left out. Rule as the data show it: active = normalized growth mostly below about 0.91 (no sharp cut-off); inconclusive = no clear call, values can overlap the other calls; inactive = mostly above about 0.92. The list shows a part of the results.
Assay: chemical genetic growth profiling, strain panel (AID 1159580);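 also: tested at 20 µM; growth read once vehicle control cultures reached saturation at 30 °C; 1 = growth at the plate median or of vehicle wells; lower values mean less growth of the strain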
Details: S. cerevisiae deletion strains, growth OD

Measured: normalized growth

COc1ccc(C(=O)/C=C/c2ccccc2)cc1
inactive: locus YAL021C, strain ccr4, stronger effect = lower value 1.01 | locus YAL026C, strain drs2, stronger effect = lower value 0.924 | locus YAL030W, strain snc1, stronger effect = lower value 0.951 | locus YBL061C, strain skt5, stronger effect = lower value 0.947 | locus YBR171W, strain sec66, stronger effect = lower value 0.939 | locus YBR229C, strain ROT2, stronger effect = lower value 0.991 | locus YBR231C, strain swc5, stronger effect = lower value 0.927 | locus YBR279W, strain paf1, stronger effect = lower value 0.951 | locus YCL069W, strain vba3, stronger effect = lower value 0.944 | locus YCR088W, strain abp1, stronger effect = lower value 0.965 | locus YDL005C, strain med2, stronger effect = lower value 0.992 | locus YDL035C, strain GPR1, stronger effect = lower value 0.921 | locus YDL040C, strain nat1, stronger effect = lower value 1.01 | locus YDL101C, strain DUN1, stronger effect = lower value 0.941 | locus YDL185W, strain tfp1, stronger effect = lower value 0.942 | locus YDR001C, strain nth1, stronger effect = lower value 0.982 | locus YDR069C, strain doa4, stronger effect = lower value 0.995 | locus YDR150W, strain NUM1, stronger effect = lower value 1.01 | locus YDR159W, strain sac3, stronger effect = lower value 0.956 | locus YDR162C, strain NBP2, stronger effect = lower value 0.965 | locus YDR195W, strain ref2 1.1 | locus YDR297W, strain sur2, stronger effect = lower value 0.939 | locus YDR334W, strain swr1, stronger effect = lower value 0.999 | locus YDR388W, stronger effect = lower value 0.955 | locus YEL037C, strain rad23, stronger effect = lower value 0.982 | locus YER015W, strain faa2, stronger effect = lower value 0.956 | locus YER111C, strain swi4, stronger effect = lower value 0.968 | locus YER167W, strain BCK2, stronger effect = lower value 0.994 | locus YFR010W, strain ubp6, stronger effect = lower value 0.96 | locus YGL167C, strain pmr1, stronger effect = lower value 0.971 | locus YHR013C, strain ard1, stronger effect = lower value 0.947 | locus YHR027C, strain rpn1, stronger effect = lower value 0.939 | locus YHR079C, strain IRE1 (second series), stronger effect = lower value 0.932 | locus YHR094C, strain hxt1, stronger effect = lower value 0.941 | locus YIL066C, strain RNR3, stronger effect = lower value 0.919 | locus YIL073C, strain SPO22, stronger effect = lower value 0.889 | locus YIL125W, strain kgd1, stronger effect = lower value 0.985 | locus YJL092W, strain hpr5, stronger effect = lower value 0.965 | locus YJL115W, strain asf1, stronger effect = lower value 0.984 | locus YJL134W, strain LCB3, stronger effect = lower value 0.99 | locus YJL154C, strain vps35, stronger effect = lower value 0.995 | locus YJL168C, strain set2, stronger effect = lower value 0.959 | locus YJL187C, strain SWE1 (second series), stronger effect = lower value 0.908 | locus YJR066W, strain TOR1, stronger effect = lower value 0.841 | locus YKL068W, stronger effect = lower value 0.983 | locus YKL085W, strain MDH1 (second series), stronger effect = lower value 0.974 | locus YKL085W, strain MDH1, stronger effect = lower value 0.974 | locus YKL190W, strain CNB1, stronger effect = lower value 1.01 | locus YKR026C, strain gcn3, stronger effect = lower value 0.983 | locus YKR091W, strain srl3, stronger effect = lower value 0.982 | locus YLL026W, stronger effect = lower value 0.971 | locus YLL041C, strain sdh2, stronger effect = lower value 0.999 | locus YLR039C, strain RIC1, stronger effect = lower value 0.792 | locus YLR058C, strain SHM2, stronger effect = lower value 0.899 | locus YLR102C, strain apc9, stronger effect = lower value 0.964 | locus YLR258W, strain gsy2, stronger effect = lower value 0.936 | locus YLR357W, strain rsc2, stronger effect = lower value 0.957 | locus YLR370C, strain arc18, stronger effect = lower value 0.978 | locus YLR384C, strain iki3, stronger effect = lower value 0.969 | locus YML016C, strain PPZ1, stronger effect = lower value 0.947 | locus YML120C, strain ndi1, stronger effect = lower value 0.954 | locus YML124C, strain tub3, stronger effect = lower value 0.958 | locus YMR129W, stronger effect = lower value 0.985 | locus YMR231W, strain pep5, stronger effect = lower value 1 | locus YMR307W, strain GAS1, stronger effect = lower value 0.939 | locus YNL067W, strain RPL9B, stronger effect = lower value 0.954 | locus YNL128W, strain TEP1, stronger effect = lower value 0.922 | locus YNL183C, strain NPR1, stronger effect = lower value 0.838 | locus YNL209W, strain ssb2, stronger effect = lower value 0.968 | locus YNL250W, strain rad50, stronger effect = lower value 0.958 | locus YNL271C, strain bni1, stronger effect = lower value 0.92 | locus YNL322C, strain KRE1 (second series), stronger effect = lower value 0.917 | locus YNR049C, strain mso1, stronger effect = lower value 0.995 | locus YNR052C, strain pop2, stronger effect = lower value 0.941 | locus YOL006C, strain TOP1, stronger effect = lower value 0.664 | locus YOL012C, strain htz1 0.771 | locus YOR001W, strain rrp6, stronger effect = lower value 0.905 | locus YOR061W, strain CKA2, stronger effect = lower value 0.981 | locus YOR069W, strain VPS5, stronger effect = lower value 0.958 | locus YOR070C, strain gyp1, stronger effect = lower value 0.928 | locus YOR080W, strain dia2, stronger effect = lower value 0.981 | locus YOR136W, strain idh2, stronger effect = lower value 0.939 | locus YOR265W, strain rbl2, stronger effect = lower value 0.994 | locus YOR316C, strain cot1, stronger effect = lower value 0.966 | locus YPL240C, strain hsp82, stronger effect = lower value 0.954 | locus YPR119W, strain clb2, stronger effect = lower value 0.964 | locus YPR141C, strain kar3, stronger effect = lower value 0.965
0.95 (inactive) and 0.812 (active): locus YHR030C, strain SLT2, stronger effect = lower value
active: locus YBR009C, strain hhf1, stronger effect = lower value 0.825 | locus YBR021W, strain FUR4, stronger effect = lower value 0.782 | locus YBR023C, strain chs3, stronger effect = lower value 0.911 | locus YCL011C, strain gbp2, stronger effect = lower value 0.902 | locus YCL016C, strain dcc1, stronger effect = lower value 0.876 | locus YCL029C, strain bik1, stronger effect = lower value 0.822 | locus YCL061C, strain MRC1, stronger effect = lower value 0.846 | locus YDL074C, strain BRE1, stronger effect = lower value 0.738 | locus YDL192W, strain arf1, stronger effect = lower value 0.832 | locus YDR101C, strain arx1, stronger effect = lower value 0.867 | locus YDR137W, strain rgp1, stronger effect = lower value 0.845 | locus YDR318W, strain mcm21, stronger effect = lower value 0.798 | locus YDR335W, strain msn5, stronger effect = lower value 0.889 | locus YDR392W, strain spt3, stronger effect = lower value 0.194 | locus YDR502C, strain sam2, stronger effect = lower value 0.787 | locus YEL003W, strain gim4, stronger effect = lower value 0.856 | locus YEL061C, strain CIN8 (second series), stronger effect = lower value 0.844 | locus YER016W, strain bim1, stronger effect = lower value 0.91 | locus YER110C, stronger effect = lower value 0.873 | locus YER155C, strain BEM2 (second series), stronger effect = lower value 0.268 | locus YER155C, strain BEM2, stronger effect = lower value 0.686 | locus YGL078C, strain dbp3, stronger effect = lower value 0.906 | locus YGL086W, strain mad1, stronger effect = lower value 0.779 | locus YGL173C, strain kem1, stronger effect = lower value 0.889 | locus YGL227W, strain vid30, stronger effect = lower value 0.892 | locus YGL240W, strain doc1, stronger effect = lower value 0.762 | locus YGL248W, strain PDE1, stronger effect = lower value 0.824 | locus YGL253W, strain hxk2, stronger effect = lower value 0.908 | locus YGR135W, strain pre9, stronger effect = lower value 0.696 | locus YGR252W, strain gcn5, stronger effect = lower value 0.629 | locus YHR079C, strain IRE1, stronger effect = lower value 0.756 | locus YHR129C, strain ARP1, stronger effect = lower value 0.87 | locus YHR142W, strain chs7, stronger effect = lower value 0.767 | locus YHR200W, strain rpn10, stronger effect = lower value 0.866 | locus YIR030C, strain dcg1, stronger effect = lower value 0.888 | locus YJL095W, strain BCK1 (second series), stronger effect = lower value 0.886 | locus YJL095W, strain BCK1, stronger effect = lower value 0.544 and 0.84 | locus YJL129C, strain trk1, stronger effect = lower value 0.859 | locus YJL164C, strain tpk1, stronger effect = lower value 0.887 | locus YJL166W, strain qcr8, stronger effect = lower value 0.746 | locus YJL187C, strain SWE1, stronger effect = lower value 0.917 | locus YKL009W, strain mrt4, stronger effect = lower value 0.834 | locus YKL160W, strain elf1, stronger effect = lower value 0.878 | locus YKR001C, strain vps1, stronger effect = lower value 0.783 | locus YLL001W, strain dnm1, stronger effect = lower value 0.898 | locus YLR027C, strain aat2, stronger effect = lower value 0.846 | locus YLR113W, strain HOG1, stronger effect = lower value 0.628 | locus YLR221C, strain rsa3, stronger effect = lower value 0.809 | locus YLR262C, strain YPT6 (second series), stronger effect = lower value 0.855 | locus YLR268W, strain sec22, stronger effect = lower value 0.818 | locus YLR320W, strain mms22, stronger effect = lower value 0.525 | locus YLR330W, strain CHS5, stronger effect = lower value 0.854 | locus YLR342W, strain FKS1, stronger effect = lower value 0.839 | locus YLR371W, strain rom2, stronger effect = lower value 0.796 | locus YLR418C, strain cdc73, stronger effect = lower value 0.358 | locus YML032C, strain rad52, stronger effect = lower value 0.746 | locus YMR058W, strain fet3, stronger effect = lower value 0.803 | locus YMR078C, strain ctf18, stronger effect = lower value 0.73 | locus YMR125W, strain sto1, stronger effect = lower value 0.856 | locus YMR205C, strain PFK2, stronger effect = lower value 0.707 | locus YMR223W, strain ubp8, stronger effect = lower value 0.852 | locus YNL071W, strain lat1, stronger effect = lower value 0.307 | locus YNL233W, strain BNI4, stronger effect = lower value 0.777 | locus YNL248C, strain rpa49, stronger effect = lower value 0.687 | locus YNL298W, strain CLA4, stronger effect = lower value 0.858 | locus YNL307C, strain MCK1, stronger effect = lower value 0.239 | locus YOL147C, strain pex11, stronger effect = lower value 0.752 | locus YOR083W, strain WHI5, stronger effect = lower value 0.86 | locus YOR106W, strain vam3, stronger effect = lower value 0.823 | locus YOR144C, strain elg1, stronger effect = lower value 0.897 | locus YOR184W, strain ser1, stronger effect = lower value 0.43 | locus YOR231W, strain MKK1, stronger effect = lower value 0.757 | locus YOR270C, strain vph1, stronger effect = lower value 0.613 | locus YOR290C, strain snf2, stronger effect = lower value 0.792 | locus YPL051W, strain arl3, stronger effect = lower value 0.868 | locus YPL078C, strain atp4, stronger effect = lower value 0.799 | locus YPL106C, strain sse1, stronger effect = lower value 0.76 | locus YPL256C, strain CLN2, stronger effect = lower value 0.74 | locus YPR163C, strain tif3, stronger effect = lower value 0.432 | locus YPR167C, strain met16, stronger effect = lower value 0.889 | strain wtn01, stronger effect = lower value 0.811

— PubChem BioAssay AID1159580 (chemical genetic matrix, 2015)
